Compound activity as filed in PubChem BioAssay.
Cycloheximide cs – counter-screen hit for Shiga toxin inhibitors, cycloheximide | cell reporter, cycloheximide protein synthesis inhibition counterscreen | max response, % | 12% of 300,000 active; in the data active = max response mostly above about 13%, no sharp cut-off; inactive = mostly below about 14%; note: read at 38.3 µM for the half of the compounds with a filed dose
SARS PLP yeast – inhibitors of SARS-CoV papain-like protease in yeast; S. cerevisiae expressing SARS-CoV PLpro, growth rescue; Potency, µM (titrated, usually from 32.9 µM), actives largely listed as activators; 0.19% of 330,000 active; calls by dose curve; note: nearly all actives have a fitted effect of over 55% in size
Shiga toxin inh – blocks Shiga toxin action in Vero cells; AID 2315; 9.2% of 290,000 active; inhibition, % at 38.7 µM; Vero cells, Shiga toxin protein synthesis inhibition reporter; in the data active = inhibition mostly above about 28%, no sharp cut-off; inactive = mostly below about 43%
NS1 inh – influenza NS1 inhibition | Potency, µM (doses to about 46.1 µM) | 0.4% of 270,000 active | AID 2326; calls by dose curve; note: actives are rising curves; nearly all actives have a fitted effect of over 50% in size
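OD600 was taken as the measure of yeast growth restored by compound in an NS1-expressing S. cerevisiae strain. Cells had been washed out of glucose medium and diluted 1:100 into galactose -URA medium, pH 6.0.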
Pf growth 96h – inhibits malaria parasite growth, 96 h | P. falciparum luciferase reporter growth, 96 h | Potency, µM (series often up to 28.7 µM), usual class: inhibitors | 6.9% of 320,000 active
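P. falciparum expressing integrated firefly luciferase grown in erythrocytes (2% hematocrit, 0.05% parasitemia final) with compounds for 96 hours at 37 C, 5% CO2. Growth inhibition read as loss of luminescence after adding luciferase detection reagent.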
Pf growth 48h – P. falciparum growth inhibition at 48 hours (one generation); P. falciparum luciferase growth in erythrocytes, 48 h; Potency, µM (top dose mostly 28.7 µM), hits mostly inhibitors; 5.9% of 310,000 active; AID 504832
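Luminescence readout; reporter = integrated firefly luciferase in P. falciparum. RBC culture at 2% hematocrit, 0.1% parasitemia final, 37 C/5% CO2; decreased signal taken as growth inhibition.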
Large screens that a line does not name were inactive. Most compounds without a hit are left out; they make up all but 21% or so of the library. Unless noted, calls come from the whole dose curve; as a rule, active = well fitted inhibition curve with a large enough effect; inconclusive = small, poorly fitted or top-dose-only effect, or another doubt; inactive = no such curve, though single readings can be large or run the other way.

O=C1c2ccccc2C(O)(c2ccccc2)N1c1ccncc1 (centres undefined)	Pf growth 96h inconclusive, Pf growth 48h 12µM
O=C(NCCCN1CCCCCC1)c1cc2c(=O)oc3ccccc3c2s1	Pf growth 48h 2.94µM
O=C(O)c1cc(N/N=C/c2ccc3c(c2)OCO3)ccc1Cl	Cycloheximide cs 80, Shiga toxin inh active (no result: NS1 inh)
O=[N+]([O-])c1ccc(/C=C2\CCC(C3=CCCC3)=C2N2CCOCC2)cc1	Cycloheximide cs 24.3
O=C(N/N=C/c1cc([N+](=O)[O-])ccc1O)c1cccc(NC(=O)c2cccc(Cl)c2)c1	Pf growth 48h 2.33µM
CC1CN(CC(O)COc2ccccc2C(C)(C)C)CC(C)O1 (centres undefined)	Pf growth 96h 8.28µM, Pf growth 48h 2.33µM
NC(=O)Cn1cnc(-c2ccccc2)c1	Pf growth 96h inconclusive
COc1ccc(S(=O)(=O)N2CCN(C(=O)c3c(C)nn(-c4ccccc4)c3C)CC2)cc1	Pf growth 96h 8.3µM, Pf growth 48h 10µM (no result: Cycloheximide cs, Shiga toxin inh, NS1 inh)
Cc1ccc(-c2nc(-c3ccccn3)no2)cc1[N+](=O)[O-]	Cycloheximide cs 37.0, Shiga toxin inh 54.7
CCc1c(C)sc(NC(=O)Cn2nc(C)c([N+](=O)[O-])c2C)c1C(N)=O	none
CCN(CC)C(=O)CSc1nc2cc3c(cc2c(=O)n1Cc1ccc(OC)cc1)OCO3	Pf growth 48h inconclusive (no result: NS1 inh)
Cc1ccnc(Nc2nc(-c3ccc(O)cc3)cs2)c1	Cycloheximide cs 35, Shiga toxin inh 120
O=C(NCc1cc(F)ccc1F)C1CCC(=O)N(C2CCCCCC2)C1 (centres undefined)	Cycloheximide cs 34.8, Shiga toxin inh 86.0
Cc1oc2ccc(OCc3ccc(Br)cc3)cc2c1C(=O)O	none
O=C(c1ccco1)N1N=C(c2cccs2)CC1c1ccc(F)cc1 (centres undefined)	Pf growth 96h 0.828µM (no result: Pf growth 48h)
CCCC(=O)Nc1ccc(NC(=O)c2ccccc2F)cn1	Cycloheximide cs 16.1
CCc1ccc(-c2nc(CN3CCC(C(=O)N4CCN(c5ccccc5)CC4)CC3)c(C)o2)cc1	Pf growth 96h 1.9µM
COc1ccc(-c2c(NC(=O)c3ccco3)oc3c(C)cccc3c2=O)cc1OC	none
Cc1ccc(NS(=O)(=O)Cc2ccccc2)nc1	Cycloheximide cs 25, Shiga toxin inh 56
c1ccc(SCc2nc3ccccc3[nH]2)cc1	Cycloheximide cs 40.7, Shiga toxin inh 162.7
Cc1c(C(=S)NC(=O)C2CC2)c(=O)n(-c2ccccc2)n1C	Pf growth 96h 14.7µM (no result: NS1 inh)
CCCCN(C(=O)Cn1nnc2ccccc21)C(C(=O)NCCOC)c1cccs1 (centres undefined)	none
O=C(CCC1N=C2c3ccccc3N=C(SCc3ccc(F)cc3)N2C1=O)NCc1ccco1 (centres undefined)	Cycloheximide cs 19, SARS PLP yeast inconclusive, Pf growth 96h inconclusive, Pf growth 48h inconclusive
O=C(O/N=C(\c1ccccc1)c1ccccn1)c1ccc(Cl)c(Cl)c1	Pf growth 96h inconclusive
O=C(N/N=C/c1ccc([N+](=O)[O-])o1)C(=O)Nc1ccc(C(=O)O)cc1	Pf growth 96h 2.3µM, Pf growth 48h 2.3µM
C=CCN(CC=C)CCOc1ccc(C)cc1[N+](=O)[O-]	Cycloheximide cs 26, Shiga toxin inh 71, Pf growth 96h inconclusive
O=[N+]([O-])c1ccc(S(=O)(=O)N2CCN=C2SCc2cccnc2)cc1	none (no result: NS1 inh)
O=C1Nc2ccccc2/C1=N\N=C\C1=C(N2CCOCC2)C(=C\c2ccccc2)/CC1	Pf growth 96h 2.9µM, Pf growth 48h inconclusive
O=C(CCN1CCC(c2ccccc2)C1)c1cccs1 (centres undefined)	Pf growth 96h inconclusive
COC(=O)C(C(=O)OC)c1ncc(C(F)(F)F)cc1Cl	none
O=C(CCl)N(C/C=C/c1ccccc1)c1ccc2c(c1)OCCO2	Cycloheximide cs 52.0, Shiga toxin inh 164.4, Pf growth 96h inconclusive, Pf growth 48h inconclusive (no result: NS1 inh)
NC(=O)COc1ccc2oc(=O)cc(-c3cc4ccccc4o3)c2c1	SARS PLP yeast inconclusive
CSc1ccccc1NC(=O)CN(C)C(C)C(=O)NCc1ccc2c(c1)OCO2 (centres undefined)	none (no result: Cycloheximide cs, Shiga toxin inh, NS1 inh, Pf growth 96h, Pf growth 48h)
COc1ccc(COC(=O)c2sc3nc4n(c(=O)c3c2C)CCC4)cc1	Pf growth 96h inconclusive, Pf growth 48h 9.3µM (no result: Cycloheximide cs, Shiga toxin inh, NS1 inh)
O=[N+]([O-])c1ccc(NC(=S)N2CCc3ccccc32)cc1	Shiga toxin inh 42, Pf growth 96h inconclusive
C[C@H](NC(=O)c1ccc(C(C)(C)C)cc1)C(=O)N1CCOCC1	none (no result: Cycloheximide cs, Shiga toxin inh, NS1 inh, Pf growth 96h, Pf growth 48h)
O=c1cc(-c2ccc([N+](=O)[O-])cc2)c2ccc(O)cc2o1	none (no result: NS1 inh)
COc1ccc(CCNC(=O)c2cc(CC(C)C)on2)cc1OC	Pf growth 96h 7.4µM (no result: Pf growth 48h)
CCC/C(O)=C1\C(=O)CCCC1=NCCc1c(C)[nH]c2ccccc12	none
CN(C)S(=O)(=O)c1cccc(NC(=S)N/N=C/c2ccco2)c1	Cycloheximide cs 14, Pf growth 96h inconclusive, Pf growth 48h 3.7µM
CC1CCCC(C)N1C(=O)COC(=O)/C=C/c1ccc(Br)o1 (centres undefined)	none (no result: Cycloheximide cs, Shiga toxin inh, NS1 inh, Pf growth 96h, Pf growth 48h)
O=C(O)c1ccc(CSc2nnc(-c3ccco3)o2)cc1	none (no result: Pf growth 48h)
C/C(=N\NC(=O)c1c(Br)c(C)nn1C)c1cccc(NC(=O)c2ccccc2F)c1	Cycloheximide cs 21, Shiga toxin inh 66
Cc1sc2ncnc(N3CCC(C(=O)Nc4cc(S(C)(=O)=O)ccc4Cl)CC3)c2c1C	Pf growth 96h inconclusive, Pf growth 48h 9.3µM (no result: Cycloheximide cs, Shiga toxin inh, NS1 inh)
COc1ccc(CNC(=O)CCCn2nc(C)n3ccnc3c2=O)cc1	none
COc1ccc(/C=C2/C(=O)N=C3SCCN32)cc1	Pf growth 96h inconclusive (no result: Pf growth 48h)
CC(C)CCn1nnnc1C(C(C)C)N1CCC(C(N)=O)CC1 (centres undefined)	none
CC(C)(C)n1ncc2c(=O)n(CC(=O)NCc3ccccc3)cnc21	Cycloheximide cs 20, Shiga toxin inh 37
CC(C)C(=O)Nc1ccccc1C(=O)OCC(=O)c1ccc2c(c1)OCCO2	Cycloheximide cs 38, Shiga toxin inh 64
Cc1ccc(N(CC(=O)N/N=C/c2ccc(OC3CSC3)cc2)S(=O)(=O)c2ccccc2)c(C)c1	NS1 inh inconclusive, Pf growth 96h 11.7µM, Pf growth 48h inconclusive
O=C(CSc1nnnn1-c1cccnc1)Nc1ccc(F)cc1F	none
CCn1c(C)c(C)c2cc(C(=O)NCCN3CCCCCC3)ccc21	Pf growth 96h inconclusive
Cc1cc(C)c(NC(=O)CN2CCN(c3ccccn3)CC2)c(C)c1	none
O=S(=O)(c1ccc2oc(=S)[nH]c2c1)N1CCCCC1	none
COc1cccc(NC(=S)Nc2cc(C)cc(C)n2)c1	Cycloheximide cs 49, Shiga toxin inh 56
COc1ccccc1CNC(=O)CCC1N=C2c3ccccc3N=C(SCC(=O)NCC3CCCO3)N2C1=O (centres undefined)	Pf growth 96h 4.1µM
